Compound activity as filed in PubChem BioAssay.
An excerpt weighted towards active compounds, which were near 19% of everything screened.
HT1080NT lethal – qHTS for induction of synthetic lethality in tumor cells producing 2HG: qHTS for the HT-1080-NT fibrosarcoma cell line | HT-1080-NT fibrosarcoma viability, CellTiter-Glo ATP luminescence, 48 h | Potency, µM (doses to about 46.1 µM), for the others: top-dose activity, negative = less viability, most hits filed as cytotoxic | 1.6% of 360,000 active | AID 686970, 2013;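 also: NT is the 2HG producing partner of a matched IDH1 knockdown line; potency is read from the fitted curve at half-maximal effect; 0% = DMSO-treated cells and -100% = media-only wells without cells; nearly all actives have a fitted effect of over 55% in size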
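Read-out is CellTiter-Glo luminescence after 10 minutes at room temperature, following 48 hours' compound treatment of HT-1080-NT cells (750 cells/well, RPMI, 5% FBS, 37 degrees C).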
ELG1 repair inh – qHTS screen for small molecules that inhibit ELG1-dependent DNA repair in human embryonic kidney (HEK293T) cells expressing luciferase-tagged ELG1. HEK293T ELG1-luciferase reporter, luminescence, 16 h; DNA damage induced by 5-fluorouridine. Potency, µM (series often up to 46.1 µM), inactives show top-dose activity change, negative = inhibition, actives largely listed as inhibitors. 2.3% of 330,000 active; also: potency is read from the fitted curve at half-maximal effect; nearly all actives have a fitted effect of over 55% in size
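Cells (2,000 per well) received 5-fluorouridine plus test compound or DMSO and were incubated 16 hr at 37 °C, 5% CO2. Luciferase activity was read by luminescence 30 min after ONE-Glo addition; signal suppression marked inhibition of damage-induced ELG1 function.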
DT40 TDP1 no CPT – qHTS for Inhibitors of human tyrosyl-DNA phosphodiesterase 1 (TDP1): qHTS in cells in absence of CPT; DT40 Tdp1-/- hTDP1 cells, no CPT, ATP luminescence, 48 h; Potency, µM (titrated, usually from 46.2 µM), inactives show at the highest dose activity change, negative = growth inhibition, actives largely listed as inhibitors; 15% of 420,000 active; AID 686978, 2013; also: potency is read from the fitted curve at half-maximal effect; nearly all actives have a fitted effect of over 55% in size
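Luminescent ATP content (CellTiter-Glo) served as the growth readout. Knockout chicken DT40 cells expressing human TDP1 were exposed to compounds without camptothecin for a minimum 48 hr at 37 °C.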
HT1080 IDH1KD tx – qHTS for induction of synthetic lethality in tumor cells producing 2HG: qHTS for the HT-1080-IDH1KD cell line; 2% of 360,000 active; HT-1080 IDH1 knockdown viability, ATP luminescence, 48 h; Potency, µM (top dose mostly 46.1 µM), for inactives: at the highest dose activity, negative = toxicity, usual class: cytotoxic; AID 686971, 2013;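 also: potency is read from the fitted curve at half-maximal effect; 0% = DMSO wells and -100% = cell-free medium wells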
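Viability of IDH1-knockdown HT-1080 fibrosarcoma cells was assessed by CellTiter-Glo after 48 h at 37 °C with titrated compound; concentration-effect curves were classified by fit quality and response size.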
IL1B secr inh – qHTS for Inhibitors of Inflammasome Signaling: IL-1-beta AlphaLISA Primary Screen; THP-1 LPS/ATP IL-1B secretion, AlphaLISA, 16 h; active compounds read low; activity change, % at 57.5 µM; 4.7% of 360,000 active; in the data active = activity change below about -50%; inconclusive = mostly about -30% to -49%
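THP-1 cells pretreated 1 hr with compounds (up to 57.5 uM final), then stimulated with LPS (250 ng/mL final) plus ATP (1.25 mM final); secreted IL-1B measured by AlphaLISA after 16 hr, decreased signal indicating inhibition.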
TDP1 cell CPT – qHTS for Inhibitors of human tyrosyl-DNA phosphodiesterase 1 (TDP1): qHTS in cells in presence of CPT. 12% of 420,000 active. Potency, µM (top dose mostly 46.2 µM), for the others: at the highest dose activity change, negative = growth inhibition, usual class: inhibitors. chicken DT40 Tdp1-/-;hTDP1 cells + 20 nM CPT, ATP luminescence, 48 h. AID 686979, 2013; also: potency is read from the fitted curve at half-maximal effect; nearly all actives have a fitted effect of over 55% in size
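Chicken DT40 Tdp1-/- cells complemented with human TDP1, 400 cells/well, exposed to compounds plus 20 nM camptothecin for at least 48 h at 37 C; viability read as ATP content by CellTiter-Glo luminescence.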
The depositor's hits bear a star; ? = inconclusive; / = no result shown; [ ] = dose if it differs, or a comment. Unless noted, calls follow the shape of the dose curve; as a rule, active = well fitted curve in the direction sought with a large enough effect; inconclusive = small, poorly fitted or top-dose-only effect, or another doubt; inactive = no such curve, though single readings can be large; an effect the other way counts as inactive or inconclusive. Unless noted, % is scaled to controls: 0 for no effect and ±100 for the full control effect.

SMILES | HT1080NT lethal | ELG1 repair inh | DT40 TDP1 no CPT | HT1080 IDH1KD tx | IL1B secr inh | TDP1 cell CPT
COc1ccc(C(=O)c2cn(Cc3ccc(F)cc3)c3c(F)cc(F)cc3c2=O)cc1 | / | / | 23µM* | / | / | ?
O=C(C[C@H]1C(=O)N(c2ccccc2)C[C@@H]1Cc1ccccc1)Nc1ccc(Br)cc1 | -2% | / | 9.2µM* | -17% | -13 | 13µM*
O=[N+]([O-])c1cc(F)cc(F)c1Nc1cc(F)cc(F)c1 | -1% | / | -13% | 12% | 14 | 2%
CCCCSCCCNC(=O)Nc1ccc(CC)cc1 | 0% | -10% | -37% | -6% | -75* | -1%
Fc1ccccc1N1CCN(Cc2cccnc2)CC1 | 23% | 11% | -8% | 19% | 0 | 5%
Cn1cccc1-c1cc2n(n1)CCC(=O)N2CC(=O)Nc1ccc(F)cc1Cl | / | / | 0% | / | / | -9%
N#Cc1nc(-c2ccco2)oc1N1CCN(c2cccc(Cl)c2)CC1 | 3% | -12% | -28% | -5% | -62* | ?
N#C/C(=C\c1ccc(Cl)cc1)c1nc(-c2cc3ccccc3oc2=O)cs1 | / | / | -3% | / | / | 8%
COCCCn1c(N)c(-c2nc3ccccc3n2C)c2nc3ccccc3nc21 | -4%[9.24 µM] | ? | 23µM* | ? | ? | 26µM*
CN(CC(=O)Nc1ccc(F)cc1F)S(=O)(=O)c1ccc(C(=O)N2CCOCC2)s1 | / | / | -12% | / | / | ?
Cc1ccc(S(=O)(=O)NCCC(=O)N2CCC(Cc3ccccc3)CC2)cc1 | 0% | -27% | 21µM* | -9% | 0 | 15µM*
O=C(c1ccc(Cl)cc1)N1CCc2ccccc21 | 1% | 28% | ? | 7% | -10 | ?
Cc1cc(C)c(CN2CCN(C(=O)Cn3cnc4c(OCc5ccccc5)ncnc43)CC2)c(C)c1 | ? | ? | 2.6µM* | ? | -22 | 8.2µM*
CC1CCN(S(=O)(=O)c2ccc3nc(NCc4ccc(F)cc4)ccc3c2)CC1 | / | / | 13µM* | / | / | 13µM*
CCOC(=O)c1ccc(NC2=CC(c3ccc(F)cc3)N(c3ccc(C(=O)OCC)cc3)C2=O)cc1 (stereo unspecified) | / | / | 18µM* | / | / | 16µM*
CCn1cc(C(=O)N(C)c2ccc(C(C)C)cc2)c2cc(OC)c(OC)cc2c1=O | / | / | 18µM* | / | / | ?
Cc1cc(C)n2nc(-c3sccc3-n3cccc3)cc2n1 | 8% | -14% | ? | 10%[9.24 µM] | -20 | ?
Nc1cc([N+](=O)[O-])ccc1Nc1ccc(O)cc1 | -10% | -7% | ? | -23% | -9 | ?
O=C(NCC(c1ccco1)N1CCCCC1)c1cccnc1 (stereo unspecified) | 0% | 10% | -11% | 3% | -3 | 9%
CCCOc1ccc2c(c1)C(=NN=C(N)N)c1cc(OCCC)ccc1-2 | ? | ? | 23µM* | ? | -97* | 26µM*
CC1(C)CC(=O)C2=C(C1)c1c(ccc3ccccc13)NC2c1ccc(Br)o1 (stereo unspecified) | ? | ? | 21µM* | ? | ? | ?
COc1ccc(C(=O)NNC(=O)COC(=O)c2sccc2C)cc1 | 1% | 11% | -12% | 12% | 5 | 1%
Cc1cccc(Cn2nc(C)c(NC(=O)c3ccc(F)cc3)c2C)c1 | 3% | -2% | ? | -5% | -7 | -4%
Cn1c(=O)c(=O)n(C)c2cc(S(=O)(=O)N3CCN(c4cccc(C(F)(F)F)c4)CC3)ccc21 | -1% | 13% | 0% | -1% | 11 | -9%
Cc1cc(N2CCN(Cc3nc(-c4ccc(Cl)cc4)oc3C)CC2)cc(C)n1 | 21µM* | -27% | 18µM* | 21µM* | / | 12µM*
SMILES | HT1080NT lethal | ELG1 repair inh | DT40 TDP1 no CPT | HT1080 IDH1KD tx | IL1B secr inh | TDP1 cell CPT
C[C@@H]1CN([C@H](C)CO)C(=O)CCCn2cc(nn2)CO[C@H]1CN(C)C(=O)Nc1cccc(C(F)(F)F)c1 | 4% | / | ? | 3% | -12 | 5%
Cc1cc2[nH]c3c(c[n+](C)c4ccccc34)c2cc1C | ? | -6% | 1.6µM* | 21µM* | -99* | -102%
COc1ccc(NC(=O)C(=O)NCCc2sc(-c3ccc(Cl)cc3)nc2C)cc1 | / | / | -6% | / | / | -3%
CN(C)c1ccc(C(CNC(=O)c2ccccc2Br)c2c[nH]c3ccccc23)cc1 (stereo unspecified) | 6% | ? | -12% | 0% | 0 | -21%
COc1cccc(CC(=O)OCC(=O)NNC(=O)c2ccc(Br)cc2)c1 | 9%[9.24 µM] | 3% | 17% | -1% | 10 | 5%
CC1(OC(=O)CCc2ccccc2)C(=O)C=C2C=C(c3ccc(C#N)cc3)N(C3CCCCC3)C=C2C1=O (stereo unspecified) | 5% | -9% | ? | -11% | 23 | 26µM*
CCCCC(=O)NC(c1ccccc1Cl)c1c(O)ccc2ccccc12 (stereo unspecified) | ? | -30% | ? | ? | -89* | ?
Cc1ccc(NC(=O)C(=O)NCC(c2cccnc2)N2CCN(Cc3ccccc3)CC2)cc1F (stereo unspecified) | / | / | 5.8µM* | / | / | 7.3µM*
O=C(Nc1ccc(CN2CCOCC2)cc1)c1ccc(Br)o1 | 7% | ? | -16% | -8% | -7 | 21%
O=C(CNC(=O)c1sc2ccccc2c1Cl)Nc1ccccc1F | 9% | ? | -28% | 4% | -13 | -14%
CCN1CCN(C(=O)CN(c2cc(OC)ccc2OC)S(C)(=O)=O)CC1 | 17% | 15% | -19% | 24% | 27 | 1%
Cc1cc(C(=O)N/N=C/c2ccc([N+](=O)[O-])cc2)c2ccccc2n1 | 18µM* | ? | 3.3µM* | 4.6µM* | 13 | 2.9µM*
C=CCOc1ccc(Br)cc1CNCCCN1CCOCC1 | -1% | 9% | ? | 2% | -62* | 5%
Cc1cccc(NC(=O)CSc2nc(=O)n(CCCN3CCOCC3)c3c2CCCC3)c1C | 2% | / | 1% | 4% | -17 | -25%
COc1ccc(-c2cc(C(F)(F)F)n3nc(C(=O)Nc4ccc(Cl)cc4C(F)(F)F)cc3n2)cc1OC | / | / | -6% | / | / | -10%
